An excerpt weighted towards active compounds, which were near 2.4% of everything screened.
POLI inh = blocks human DNA polymerase iota activity; Q9UNA4; Pol iota fluorescent replication assay, 10 min; Potency, µM (series often up to 115 µM), most hits filed as inhibitors; 1% of 390,000 active; AID 588590
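Fluorescent replication assay read twice, at 0 min and 10 min after adding 50 nM (final) substrate. Enzyme (10 nM) and compounds were first incubated 15 min at room temperature; enzyme-free buffer wells were negative controls.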
Pol kappa inh = DNA polymerase kappa (human) inhibition | Q9UBT6 | purified Pol kappa, fluorescent DNA synthesis assay, 10 min | Potency, µM (series often up to 107 µM), usual class: inhibitors | 0.53% of 400,000 active | AID 588579
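First, compounds were pin-transferred onto 10 nM Pol kappa. After 15 min at room temperature, substrate was added to 50 nM final. Fluorescence was then measured kinetically at 0 and 10 min.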
WRN inhibitor = WRN helicase (human) inhibition; Potency, µM (highest dose often 114 µM), most hits filed as inhibitors; AID 651768; WRN helicase unwinding, fluorescent forked duplex, kinetic; 0.46% of 360,000 active; Q14191; also: nearly all actives have a fitted effect of over 55% in size
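Fluorescence dequenching readout, ex 525 nm/em 598 nm, kinetic mode: forked duplex DNA (100 nM final) with adjacent fluorophore and quencher unwound by WRN (20 nM final) with 2 mM ATP. Compound preincubation 15 min, room temperature.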
FEN1 inhibitor = human FEN1 inhibition | Recombinant FEN1 flap cleavage, fluorescence, 15 min | Potency, µM (highest dose often 114 µM), usual class: inhibitors | 0.35% of 390,000 active; also: nearly all actives have a fitted effect of over 65% in size
Target sequence (P39748 whole entry, looked up): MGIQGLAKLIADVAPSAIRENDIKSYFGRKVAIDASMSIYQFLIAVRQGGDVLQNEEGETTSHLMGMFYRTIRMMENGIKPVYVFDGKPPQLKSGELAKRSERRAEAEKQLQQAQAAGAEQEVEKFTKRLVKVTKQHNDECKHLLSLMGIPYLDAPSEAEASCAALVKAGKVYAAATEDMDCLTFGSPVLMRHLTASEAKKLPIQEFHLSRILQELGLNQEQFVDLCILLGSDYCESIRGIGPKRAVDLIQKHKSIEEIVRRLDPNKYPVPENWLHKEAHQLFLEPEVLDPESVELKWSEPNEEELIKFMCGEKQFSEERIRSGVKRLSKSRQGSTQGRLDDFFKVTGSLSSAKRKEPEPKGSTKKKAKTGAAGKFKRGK
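Concentration–response screening of FEN1 (10 nM): 15 min compound preincubation at room temperature, reaction started with 50 nM substrate and read at 0 and 15 min. Corrected, normalized data were fitted by a four-parameter Hill equation.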
Pol eta inh = DNA polymerase eta (human) inhibition. Potency, µM (top dose mostly 114 µM), hits mostly inhibitors. 1.2% of 390,000 active. Q9Y253. recombinant Pol eta, fluorescent DNA replication assay
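Pol eta (10 nM) was preincubated with compounds for 15 min at room temperature, after which fluorescent replication substrate (50 nM final) was added to start the reaction. Fluorescence was read kinetically at 0 and 10 min.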
Pol beta inh = DNA polymerase beta (human) inhibition | P06746 | 1.3% of 340,000 active | Potency, µM (series often up to 114 µM), usual class: inhibitors | Pol beta primer extension/strand displacement, fluorescence kinetic
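Values derive from four-parameter Hill fits of normalized kinetic data: reads at 0 and 10 min following addition of 50 nM substrate to 10 nM Pol beta preincubated 15 min with compound.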
A number is an active result; – = inactive; ? = inconclusive; · = not tested or not shown; [ ] = dose if it differs, or a comment. Calls follow the shape of the dose curve; as a rule, active = well fitted curve in the direction sought with a large enough effect; inconclusive = small, poorly fitted or top-dose-only effect, or another doubt; inactive = no such curve, though single readings can be large; an effect the other way counts as inactive or inconclusive.

SMILES	POLI inh	Pol kappa inh	WRN inhibitor	FEN1 inhibitor	Pol eta inh	Pol beta inh
Cc1ccc(CSc2ccc3nnc(CCNS(=O)(=O)c4ccc(C)cc4)n3n2)cc1	–	–	·	–	–	–
COc1ccc2c(COC(=O)c3ccc(C)c(S(=O)(=O)N4CCOCC4)c3)cc(=O)oc2c1	?	–	–	–	14µM	·
Cc1ccc(NC(=O)Nc2nc3ccc(S(C)(=O)=O)cc3s2)cc1	–	–	–[11.6 µM]	–	79µM	·
Cc1cc(NC(=O)CN(C)S(=O)(=O)c2ccc3c(c2)CCC(=O)N3)ccc1Br	–	–	·	–	–	–
NC1=C(Cl)C(=O)c2ccccc2C1=O	–	–	–	?	–	·
O=[N+]([O-])c1ccccc1/C=C1\C=Cc2ccccc21	–	–	·	–	·	·
C=Cc1ccc(Cn2c(C(=O)O)c(CNC3CCCCC3)c3ccc(OC)cc32)cc1	?	–	·	–	?	35µM
O=C(OCc1cc(=O)n2c(n1)sc1ccccc12)c1cccc(O)c1	45µM	50µM	?	–	?	22µM
Cc1ccc(NC(=O)c2cc3c(=O)n(Cc4cccnc4)ccc3nc2C)cc1F	–	–	·	–	–	–
CCc1ccc(C(=O)CSc2nc(-c3ccccc3)nc3c2CCCC3)cc1	–	–	·	–	–	–
COc1cccc(C2CC(c3ccccc3)=NN2S(=O)(=O)c2ccc(C)cc2)c1OC (configuration not stated)	–	–	?	–	?	50µM
O=c1cc(C(F)F)oc2c1ccc1ccccc12	–	–	–	–	–	–
CC(=O)Nc1ccc(/C=C/c2sc3ccccc3[n+]2CCCCI)cc1	79µM	45µM	·	?	·	·
COC(=O)C1=C(C)N(CCc2ccccc2)C(=O)/C1=C\c1ccco1	–	–	–	–	–	–
COc1cc(Cl)c(C)cc1NC(=O)CC1Oc2ccccc2NC1=O (configuration not stated)	–	–	·	–	–	–
O=S(=O)(O)c1ccc(NN=Cc2ccccc2O)cc1	?	–	–[11.6 µM]	–	32µM	·
COc1ccc(C2=NOC3(CC(=O)N(c4ccc5ccccc5c4)C3=O)C2)c(OC)c1 (configuration not stated)	?	–	–	–	–	50.1µM
S=C(NCCc1ccccc1)N1CCN(C(c2ccccc2)c2ccccc2)CC1	–	–	–	–	–	89µM
OCC(O)C[n+]1cccc(Br)c1 (configuration not stated)	–	–	·	–	·	·
CC1=C(C(=O)OCc2ccccc2)N2C(=O)[C@@H](NC(=O)OCc3ccccc3)[C@H]2SC1	–	–	·	–	·	·
O=C(NCc1noc2ccccc12)Nc1ccc(F)cc1F	–	–	·	–	–	–
COc1cc(OC)c(N(C)C(=O)c2sc3nc4n(c(=O)c3c2C)CCCC4)cc1Cl	–	–	·	–	–	89.1µM
CN(C)c1ccc(/C=C/c2nc3ccccc3s2)c(Cl)c1	–	–	·	–	·	·
Cc1ccc(/C=C/C(=O)OCC(=O)NC(=O)NCc2ccco2)cc1	?	–	–[11.6 µM]	–	50µM	·
CCc1nnc(NC(=O)CSc2ccc(-c3nc4ccccc4[nH]3)cn2)s1	?	–	–	–	?	35.5µM

Screening data from PubChem.
